High-throughput results deposited in PubChem BioAssay by several laboratories.
ZTA counter: blocks Epstein-Barr virus ZTA, an EBNA-1 counter-screen; actives 0.15% (n = 320,000); inhibition, % at 11 µM; P03206; ZTA-DNA binding, fluorescence polarization; AID 2234; in the data active = inhibition above about 33%
Target sequence (P03206 whole entry, looked up): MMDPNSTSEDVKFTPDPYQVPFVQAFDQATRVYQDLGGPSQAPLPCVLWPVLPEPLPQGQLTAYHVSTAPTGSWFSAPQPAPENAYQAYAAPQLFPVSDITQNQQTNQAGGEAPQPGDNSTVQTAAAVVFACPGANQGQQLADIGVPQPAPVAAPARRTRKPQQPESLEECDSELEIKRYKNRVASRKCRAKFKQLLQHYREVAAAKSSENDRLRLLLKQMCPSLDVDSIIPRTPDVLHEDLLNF
TPT1 inh: Candida albicans TPT1 enzyme inhibitors, primary screen, biochemical, fluorescence polarization | recombinant caTPT1, FP RNA substrate dephosphorylation | tRNA 2'-phosphotransferase TPT1 (Candida albicans SC5314) | inhibition, % at 5 µM | actives 0.81% (n = 300,000);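 active = inhibition above the mean of all tested compounds plus 3 SD, set per screening campaign, cut at about 24% in these data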;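 also: plate controls were DMSO alone for no effect and ferristatin control at 100 nM for full effect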
EBNA-1 inh: EBNA-1 DNA-binding inhibitors, primary screen, biochemical, fluorescence polarization; inhibition, % at 14.8 µM; actives 0.34% (n = 300,000); AID 1950, 2009; in the data active = inhibition above about 28%
Rpn11 inh: Rpn11 (PSMD14) deubiquitinase inhibitors, primary screen, biochemical, fluorescence polarization, uHTS; AID 588493, 2011; actives 0.59% (n = 360,000); human 26S proteasome, Ub4-pepOG fluorescence polarization; 20S core pre-blocked with epoxomicin; inhibition, % at 20 µM; 26S proteasome non-ATPase regulatory subunit 14 (Homo sapiens), O00487;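 active = inhibition at 20 µM, scaled to each plate's controls, above about 33%, limit read from the data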
Target sequence (O00487 whole entry, looked up): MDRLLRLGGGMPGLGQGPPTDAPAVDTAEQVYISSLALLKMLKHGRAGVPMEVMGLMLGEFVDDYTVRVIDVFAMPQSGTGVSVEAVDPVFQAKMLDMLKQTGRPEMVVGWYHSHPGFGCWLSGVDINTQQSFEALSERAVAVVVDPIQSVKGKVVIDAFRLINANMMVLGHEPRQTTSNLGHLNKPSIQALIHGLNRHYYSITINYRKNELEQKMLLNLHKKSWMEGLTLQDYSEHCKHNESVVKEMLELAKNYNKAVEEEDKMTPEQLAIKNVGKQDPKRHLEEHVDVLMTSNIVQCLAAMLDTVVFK
GRIN3A LBD mod: binders of NR3A ligand-binding domain, primary screen, biophysical, differential scanning fluorimetry, uHTS | NR3A LBD differential scanning fluorimetry, Tm shift; 0% = protein alone, 100% = glycine-bound protein | Tm shift relative to glycine control, % at 25 µM | actives 2.5% (n = 340,000) | Glutamate receptor ionotropic, NMDA 3A (GRIN3A) ligand-binding domain;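 active = melting temperature shift of at least 10% of the positive control shift, at one fixed dose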
dFosB activator: activators of delta FosB homodimer, primary screen, biochemical, fluorescence polarization, TAMRA-CDK5 oligo, single point | AID 493131, 2011 | actives 0.99% (n = 340,000) | activation, % at 25 µM | purified delta FosB; percent of positive-control signal above neutral wells;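 active = mean activation above about 17%, with every replicate also reaching it, limit read from the data, passing the limit was not always enough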
Active calls of the source: *; ? = inconclusive; nt = no result given; + = active, no number. Rows were chosen to be rich in hits. Some 4.5% of all compounds tested hit in one or more screens of this group.

SMILES | ZTA counter | TPT1 inh | EBNA-1 inh | Rpn11 inh | GRIN3A LBD mod | dFosB activator
COc1ccc(C(=O)Nc2ccc(NC(=O)c3ccccc3)cc2)cc1S(=O)(=O)N1CCOCC1 | -15 | 0 | -3 | 1 | 32* | 5
Fc1ccc(C2Nc3cccc4cccc(c34)N2)cc1 | -9 | -3 | -14 | -1 | -6 | 25*
CC/C(=N\Nc1ccc([N+](=O)[O-])cc1[N+](=O)[O-])c1ccc(O)cc1 | -1 | -2 | 2 | -11 | 18* | -9
N#Cc1c(NC(=O)c2ccccc2Cl)n(Cc2ccccc2)c2nc3ccccc3nc12 | 14 | 17 | 9 | 55* | 7 | -13
O=C(COC(=O)CCc1ccccc1)Nc1cc(S(=O)(=O)N2CCOCC2)ccc1N1CCCC1 | 1 | 1 | 6 | 0 | -2 | -13
Cc1cccc(-c2noc(CCCC(=O)Nc3ccc(C(N)=O)cc3)n2)c1 | -6 | 3 | 7 | -2 | 3 | 2
O=C(CN(c1ccccn1)S(=O)(=O)c1ccccc1)N/N=C/c1cccc([N+](=O)[O-])c1 | -9 | -4 | -7 | -5 | -5 | -8
CCOc1cc(-c2sc(Nc3cc(C)ccc3OC)n[n+]2-c2ccccc2)ccc1OC | -9 | -1 | -1 | 3 | 13* | 1
CCC(=O)/C=C1\Sc2ccc(OC)cc2N1CC | -10 | -5 | 10 | -2 | 0 | -9
Cc1ccc(C)c(S(=O)(=O)Nc2ccc(C(=O)N3CCCCC3)cc2)c1 | 13 | 0 | 1 | 2 | 14* | -3
CCOc1ccc(OCCC(=O)Nc2ccccc2C(=O)NC2CC2)cc1 | nt | nt | nt | -3 | nt | nt
O=C(COc1ccccc1)Nc1nnc(COc2ccccc2)s1 | nt | nt | nt | -16 | 0 | 12
Cc1ccc(C=Nc2ccc(N(C)C)cc2)o1 | + | -1 | + | -2 | 0 | -2
Cc1ccc(OC(C)C(=O)Nc2ccncc2)cc1C (stereo unspecified) | -10 | -1 | -19 | 1 | 1 | -2
Cc1ccsc1/C=C/C1=Cc2c(sc(NC(=O)CSc3n[nH]c(N)n3)c2C#N)C(C)(C)C1 | 18 | 23 | 19 | 17 | 10* | -4
O=C(Nc1ccccc1)c1ccc2c(c1)OCCO2 | 13 | 1 | -1 | 0 | -1 | 2
Cc1ccc(C(=O)Nc2nc3ccccc3s2)s1 | 2 | -1 | 1 | 4 | 18* | -6
COc1ccc(S(=O)(=O)n2[nH]c(=O)c(CCO)c2C)c([N+](=O)[O-])c1 | -2 | 1 | -4 | -4 | 16* | -5
COc1ccc(-c2ccc(-c3noc(C)n3)c(OC)n2)cc1 | -3 | 1 | -7 | 5 | 1 | -9
CCSc1nnc(NC(=O)CSc2nnc(C)c(=O)n2N)s1 | 19 | 2 | -10 | -7 | 0 | -2
COc1cc([C@H]2c3[nH]c4ccccc4c3C[C@H]3C(=O)N4[C@@H](c5cc(OC)c(OC)c(OC)c5)c5[nH]c6ccccc6c5C[C@H]4C(=O)N23)cc(OC)c1OC | 1 | -2 | 7 | 8 | -3 | -8
CCSc1nc2sc3c(c2c(=O)n1C1CCCCC1)CCN(C)C3 | nt | nt | nt | 20 | 1 | -7
Clc1cccc(Nc2nc(-c3cccnc3)cs2)c1 | -7 | -1 | 12 | 4 | 27* | 2
Cc1ccc(NC(=O)CN2C(=O)NC(Cc3c[nH]c4ccccc34)C2=O)cc1S(=O)(=O)N1CCCCC1 (stereo unspecified) | -1 | -5 | 12 | 13 | 12* | -7
O=C(CCS(=O)(=O)c1ccccc1)Nc1ccc(-c2nc3ccccc3s2)cc1 | 12 | -2 | 23 | 11 | 4 | ?
SMILES | ZTA counter | TPT1 inh | EBNA-1 inh | Rpn11 inh | GRIN3A LBD mod | dFosB activator
S=C(NCCCc1ccccc1)Nc1ccc(Cl)cc1 | 7 | 4 | 0 | -5 | 22* | -10
C#CCOCCOCCOCCNc1nc(N2CCN(C(=O)CCCCCCCCCCNC(=O)[C@H]([C@@H](C)CC)n3cc(CCCCCN)nn3)CC2)nc(N2CCN(C(=O)CCCCCCCCCCNC(=O)[C@@H]([C@H](C)CC)n3cc(CCCCCN)nn3)CC2)n1 | 65* | -2 | -5 | nt | nt | nt
CCCN(CCC)c1cc(Cl)nc(N)n1 | 8 | -4 | 7 | 8 | -2 | 3
CCN(CC(=O)NCc1ccc(F)cc1)C(=O)CN1CCN(c2cc(Cl)ccc2C)CC1 | 7 | 0 | 4 | 7 | -1 | -5
COc1cc(OC)c(NC(=O)c2cc3ccccc3cc2O)cc1Cl | nt | nt | nt | 10 | 26* | -7
Cc1cc(C)c(C#N)c(SCCS(=O)(=O)Cc2ccc(Cl)cc2)n1 | -2 | -4 | 22 | -2 | 18* | -11
CCc1ccc(NC(=O)c2ccc(F)c(S(=O)(=O)N(CC)c3ccccc3)c2)cc1 | -3 | 1 | 9 | -1 | 2 | -2
O=[N+]([O-])c1ccc(S(=O)(=O)NN=Cc2ccc(Cl)c(Cl)c2)cc1 | nt | nt | nt | -8 | 12* | -2
CCN(CC)C(=O)c1ccc(N)cc1 | -27 | -2 | 1 | -2 | 0 | -2
CCOC(=O)C1CCCN(C(=O)CCn2nnnc2CN2CCOCC2)C1 (stereo unspecified) | 2 | -3 | -12 | 2 | -1 | 2
CS(=O)(=O)c1ccc(C(=O)NCCN2C(=O)S/C(=C\c3cccnc3)C2=O)cc1[N+](=O)[O-] | -6 | -4 | -20 | 4 | -4 | -12
COc1ccc(N=Nc2[nH]c3ccc(C)cc3c2O)cc1 | 4 | 0 | 2 | 3 | -5 | -13
Cc1cc(C)c(C#N)c(SCc2c(F)cccc2[N+](=O)[O-])n1 | -11 | -2 | -3 | 4 | 2 | -4
O=C(CSc1nc2ccc(NC(=O)CSc3nnnn3Cc3ccccc3)cc2s1)Nc1ccccc1 | 13 | -3 | 17 | 0 | 17* | -4
COc1cc2nc(Nc3ccc(F)cc3)nc(N)c2cc1OC | 10 | -3 | 0 | 5 | 9 | 21*
CC(C)(C)C(=O)/C=c1\s/c(=C\c2ccc(-c3ccc([N+](=O)[O-])cc3)o2)c(=O)n1CC(=O)NC(N)=O | -5 | 104* | -6 | nt | 2 | -12
CCCCCCCc1nc2sc3c(c2c(=O)n1N)CC(C)(C)OC3 | -9 | 0 | -3 | 0 | -3 | 2
COc1ccc(C(NC(=O)C2CCN(Cc3ccc(Oc4ccccc4)cc3)CC2)c2ccccc2C)cn1 (stereo unspecified) | nt | nt | nt | 1 | nt | nt
COc1ccc(/C(N)=N/OC(=O)c2cccs2)cc1OC | 8 | -1 | -7 | -3 | 22* | -17
COc1cccc(C(=O)Nc2ccc(-c3nnc(-c4ccco4)o3)cc2)c1 | -7 | -1 | -2 | 4 | 10* | -8
